# Experimental data reported in PubChem BioAssay (NCI).
# This is part of a sample that, as a whole, favours compounds with a hit. Of some 79,000 tested, about 15% had one in any assay. Values without a mark were called inactive. Active and inactive are the calls of the source. Rule as the data show it: active = growth inhibition above about 70%; inactive = the rest.
# What was measured:
# [1] = NCI Yeast Anticancer Drug Screen. Data for the wt2 strain (AID 169);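 also: 0% = growth of vehicle-treated yeast cultures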; conditions: S. cerevisiae wt2 strain growth inhibition, stronger effect = higher value
# Summary of the method: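 Genetically defined yeast strains from a DNA-repair/cell-cycle panel were used. Compound-exposed yeast growth was measured, and the inhibition was calculated relative to vehicle treatment.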
# [2] = NCI Yeast Anticancer Drug Screen. Data for the mlh1 strain (AID 171);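 also: 0% = growth of vehicle-treated control cultures of the same strain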; conditions: S. cerevisiae mlh1 strain growth inhibition, stronger effect = higher value
# Summary of the method: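 Here the genetically defined yeast mutant is grown with each compound, and the extent to which its growth falls below that of vehicle-exposed cells is reported.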
# [3] = NCI Yeast Anticancer Drug Screen. Data for the sgs1 strain (AID 173);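 also: 0% = growth of vehicle-only control cultures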; conditions: S. cerevisiae sgs1 mutant, stronger effect = higher value
# Summary of the method: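 Relative growth inhibition, referenced to vehicle, was determined in a yeast strain with a defined alteration affecting DNA damage repair or cell cycle control after compound exposure.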
# [4] = NCI Yeast Anticancer Drug Screen. Data for the mlh1 rad18 strain (AID 175); conditions: S. cerevisiae mlh1 rad18 strain growth inhibition, stronger effect = higher value
# Summary of the method: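 In this whole-cell yeast screen, a strain with altered DNA damage repair is challenged with compound, and its growth is measured against matched vehicle-treated controls.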
# [5] = NCI Yeast Anticancer Drug Screen. Data for the rad18 strain (AID 177); conditions: S. cerevisiae rad18 mutant growth inhibition, stronger effect = higher value
# Summary of the method: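 Screen uses a yeast strain with a defined lesion in DNA damage repair; compound effect is read as loss of growth compared to untreated vehicle cultures.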
# [6] = NCI Yeast Anticancer Drug Screen. Data for the rad52 strain (AID 147);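 also: 0% = growth of vehicle-treated control cultures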; conditions: S. cerevisiae rad52 mutant growth inhibition, stronger effect = higher value
# Summary of the method: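 Measured: yeast growth inhibition. System: strain with a defined DNA damage repair alteration. Reference: vehicle-treated control cultures.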
# [7] = NCI Yeast Anticancer Drug Screen. Data for the wt1 strain (AID 149);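 also: 0% = growth of vehicle-treated wt1 cultures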; conditions: S. cerevisiae wt1 strain (SPY 50644) growth inhibition, stronger effect = higher value
# Summary of the method: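 Measured: growth of wt1 yeast under compound versus vehicle treatment, reported as inhibition.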
# [8] = NCI Yeast Anticancer Drug Screen. Data for the rad50EPP+ strain (AID 151);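 also: 0% = growth of vehicle-treated control cultures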; conditions: S. cerevisiae rad50 mutant strain, stronger effect = higher value
# Summary of the method: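 One strain with a rad50 alteration (rad50EPP+) was compound-treated, its growth then compared to that of vehicle controls.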
# [9] = NCI Yeast Anticancer Drug Screen. Data for the mgt1 strain (AID 153); conditions: S. cerevisiae mgt1 mutant growth inhibition, stronger effect = higher value
# Summary of the method: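 After exposure of the mgt1 yeast mutant to compound, growth was measured and reported as inhibition compared with vehicle controls.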
# [10] = NCI Yeast Anticancer Drug Screen. Data for the rad50 strain (AID 155);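 also: 0% = growth of vehicle-only cultures of the same strain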; conditions: S. cerevisiae rad50 strain growth inhibition, stronger effect = higher value
# Summary of the method: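 Growth of the mutant yeast was measured after compound exposure and referenced to vehicle-treated cultures.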
# [11] = NCI Yeast Anticancer Drug Screen. Data for the mec2-1 strain (AID 157); conditions: S. cerevisiae mec2-1 strain, stronger effect = higher value
# Summary of the method: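 Test agents were screened against the mec2-1 yeast strain, with defined DNA repair or cell cycle alteration. Growth was scored as inhibition against vehicle-only controls.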
# [12] = NCI Yeast Anticancer Drug Screen. Data for the rad14 strain (AID 159);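 also: 0% = growth of vehicle-treated control cultures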; conditions: S. cerevisiae rad14 strain growth inhibition, stronger effect = higher value
# Summary of the method: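 Here, inhibition of yeast growth was measured after compound exposure, using a strain with a genetic defect in DNA damage repair and vehicle-treated cultures as the reference.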
# [13] = NCI Yeast Anticancer Drug Screen. Data for the sgs1 mgt1 strain (AID 161);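 also: 0% = growth of cultures given vehicle only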; conditions: S. cerevisiae sgs1 mgt1 strain, stronger effect = higher value
# Summary of the method: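 Genetically altered yeast, compound exposure, growth inhibition relative to vehicle.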
# [14] = NCI Yeast Anticancer Drug Screen. Data for the CLN2oe strain (AID 163);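 also: 0% = growth of vehicle-only control cultures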; conditions: S. cerevisiae CLN2oe strain, stronger effect = higher value
# Summary of the method: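 Here, growth inhibition in a cell-cycle-altered yeast strain after compound exposure was quantified against vehicle control growth.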
# [15] = NCI Yeast Anticancer Drug Screen. Data for the cln2 rad14 strain (AID 165);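 also: 0% = growth equal to vehicle treated cultures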; conditions: S. cerevisiae cln2 rad14 strain, stronger effect = higher value
# Summary of the method: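 Growth of compound-exposed yeast (cln2 rad14 genotype) measured and expressed as inhibition relative to vehicle.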
# [16] = NCI Yeast Anticancer Drug Screen. Data for the bub3 strain (AID 167); conditions: S. cerevisiae bub3 mutant strain, stronger effect = higher value
# Summary of the method: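 Whole-cell yeast assay. The mutant strain was incubated with compounds, and growth inhibition was determined by comparison with vehicle-treated cells.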
# [17] = at 5.0 µM (retest, dose inferred, filed as 0.5)
# [18] = at 50.0 µM (retest, dose inferred, filed as 5.0)
compound,measurement,setting,value
OC1(C#CI)CCCCC1,growth inhibition,[1]; at 1.2 µM,-7%
same,growth inhibition,[1]; at 3.7 µM,28%
same,growth inhibition,[1]; at 11.0 µM,98% (active)
same,growth inhibition,[1]; at 33.0 µM,99% (active)
same,growth inhibition,[1]; at 100.0 µM,100% (active)
same,growth inhibition,[2]; at 1.2 µM,-14%
same,growth inhibition,[2]; at 3.7 µM,17%
same,growth inhibition,[2]; at 11.0 µM,96% (active)
same,growth inhibition,[2]; at 33.0 µM,99% (active)
same,growth inhibition,[2]; at 100.0 µM,99% (active)
same,growth inhibition,[3]; at 1.2 µM,1%
same,growth inhibition,[3]; at 3.7 µM,37%
same,growth inhibition,[3]; at 11.0 µM,96% (active)
same,growth inhibition,[3]; at 33.0 µM,99% (active)
same,growth inhibition,[3]; at 100.0 µM,99% (active)
same,growth inhibition,[4]; [17],-52%
same,growth inhibition,[4]; [18],97% (active)
same,growth inhibition,[4]; at 50.0 µM,99.1% (active)
same,growth inhibition,[5]; at 1.2 µM,3%
same,growth inhibition,[5]; at 3.7 µM,60%
same,growth inhibition,[5]; at 11.0 µM,96% (active)
same,growth inhibition,[5]; at 33.0 µM,99% (active)
same,growth inhibition,[5]; at 100.0 µM,99% (active)
COc1cccc(/C=C2\S/C(=N/Nc3nc(-c4ccc([N+](=O)[O-])cc4)cs3)NC2=O)c1O,growth inhibition,[6]; at 1.2 µM,15%
same,growth inhibition,[6]; at 3.7 µM,21%
same,growth inhibition,[6]; at 11.0 µM,58%
same,growth inhibition,[6]; at 33.0 µM,72% (active)
same,growth inhibition,[6]; at 100.0 µM,80% (active)
same,growth inhibition,[7]; at 1.2 µM,-78%
same,growth inhibition,[7]; at 3.7 µM,7%
same,growth inhibition,[7]; at 11.0 µM,22%
same,growth inhibition,[7]; at 33.0 µM,42%
same,growth inhibition,[7]; at 100.0 µM,57%
same,growth inhibition,[8]; at 1.2 µM,33%
same,growth inhibition,[8]; at 3.7 µM,63%
same,growth inhibition,[8]; at 11.0 µM,89% (active)
same,growth inhibition,[8]; at 33.0 µM,96% (active)
same,growth inhibition,[8]; at 100.0 µM,94% (active)
same,growth inhibition,[9]; at 1.2 µM,9%
same,growth inhibition,[9]; at 3.7 µM,23%
same,growth inhibition,[9]; at 11.0 µM,39%
same,growth inhibition,[9]; at 33.0 µM,59%
same,growth inhibition,[9]; at 100.0 µM,56%
same,growth inhibition,[10]; at 1.2 µM,2%
same,growth inhibition,[10]; at 3.7 µM,11%
same,growth inhibition,[10]; [17],-1%
same,growth inhibition,[10]; at 11.0 µM,43%
same,growth inhibition,[10]; at 33.0 µM,73% (active)
same,growth inhibition,[10]; [18],84% (active)
same,growth inhibition,[10]; at 50.0 µM,97% (active)
same,growth inhibition,[10]; at 100.0 µM,80% (active)
same,growth inhibition,[11]; at 1.2 µM,1%
same,growth inhibition,[11]; at 3.7 µM,12%
same,growth inhibition,[11]; [17],-4%
same,growth inhibition,[11]; at 11.0 µM,39%
same,growth inhibition,[11]; at 33.0 µM,79% (active)
same,growth inhibition,[11]; [18],52%
same,growth inhibition,[11]; at 50.0 µM,94.2% (active)
same,growth inhibition,[11]; at 100.0 µM,83% (active)
same,growth inhibition,[12]; at 1.2 µM,0%
same,growth inhibition,[12]; at 3.7 µM,3%
same,growth inhibition,[12]; at 11.0 µM,6%
same,growth inhibition,[12]; at 33.0 µM,20%
same,growth inhibition,[12]; at 100.0 µM,43%
same,growth inhibition,[13]; [17],0%
same,growth inhibition,[13]; [18],76% (active)
same,growth inhibition,[13]; at 50.0 µM,95.7% (active)
same,growth inhibition,[14]; at 1.2 µM,6%
same,growth inhibition,[14]; at 3.7 µM,25%
same,growth inhibition,[14]; at 11.0 µM,63%
same,growth inhibition,[14]; at 33.0 µM,90% (active)
same,growth inhibition,[14]; at 100.0 µM,93% (active)
same,growth inhibition,[15]; [17],33%
same,growth inhibition,[15]; [18],85% (active)
same,growth inhibition,[15]; at 50.0 µM,76.7% (active)
same,growth inhibition,[16]; at 1.2 µM,7%
same,growth inhibition,[16]; at 3.7 µM,33%
same,growth inhibition,[16]; [17],82% (active)
same,growth inhibition,[16]; at 11.0 µM,62%
same,growth inhibition,[16]; at 33.0 µM,90% (active)
same,growth inhibition,[16]; [18],97% (active)
same,growth inhibition,[16]; at 50.0 µM,97% (active)
same,growth inhibition,[16]; at 100.0 µM,94% (active)
same,growth inhibition,[1]; at 1.2 µM,-2%
same,growth inhibition,[1]; at 3.7 µM,23%
same,growth inhibition,[1]; at 11.0 µM,76% (active)
same,growth inhibition,[1]; at 33.0 µM,94% (active)
same,growth inhibition,[1]; at 100.0 µM,92% (active)
same,growth inhibition,[2]; at 1.2 µM,-1%
same,growth inhibition,[2]; at 3.7 µM,6%
same,growth inhibition,[2]; at 11.0 µM,30%
same,growth inhibition,[2]; at 33.0 µM,63%
same,growth inhibition,[2]; at 100.0 µM,74% (active)
same,growth inhibition,[3]; at 1.2 µM,5%
same,growth inhibition,[3]; at 3.7 µM,19%
same,growth inhibition,[3]; at 11.0 µM,50%
same,growth inhibition,[3]; at 33.0 µM,77% (active)
same,growth inhibition,[3]; at 100.0 µM,76% (active)
same,growth inhibition,[4]; [17],10%
same,growth inhibition,[4]; [18],89% (active)
same,growth inhibition,[4]; at 50.0 µM,95.3% (active)
same,growth inhibition,[5]; at 1.2 µM,10%
same,growth inhibition,[5]; at 3.7 µM,25%
same,growth inhibition,[5]; at 11.0 µM,72% (active)
same,growth inhibition,[5]; at 33.0 µM,93% (active)
same,growth inhibition,[5]; at 100.0 µM,92% (active)
